Laboratory results from PubChem BioAssay (NCI).
Compounds without any hit were thinned out: in the full panel of roughly 83,000, 20% have a hit.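 Method: cells in 96-well plates; compound added at one concentration; 48 h incubation; percent growth measured; values under 10 scored active.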

What was measured:
Assay in all cases: NCI-60 one-dose screen, 48 h (100 = growth as untreated, 0 = no growth, -100 = all killed)
Conditions in all cases: 10 µM
[1] = test system: NCI-H23 lung
[2] = test system: NCI-H226 lung
[3] = test system: NCI-H322M lung
[4] = test system: HOP-62 NSCLC
[5] = test system: NCI-H460 lung
[6] = test system: HOP-92 NSCLC
[7] = test system: A549/ATCC NSCLC
[8] = test system: 786-0 renal
[9] = test system: COLO 205 colon
[10] = test system: DU-145 prostate
[11] = test system: K-562 leukemia
[12] = test system: MALME-3M melanoma
[13] = test system: MDA-MB-231 breast
[14] = test system: RXF 393 renal
[15] = test system: SF-268 CNS
[16] = test system: SF-295 CNS
[17] = test system: SF-539 CNS
[18] = test system: M14 melanoma
[19] = test system: UACC-257 melanoma
[20] = test system: NCI-H522 lung

Measured: growth

O=C(NCc1ccco1)Nc1c(Cl)cc(Cl)cc1Cl
inactive: [1] 104% | [2] 99.6% | [3] 106% | [4] 97.3% | [5] 103% | [6] 79.6% | [7] 102% | [8] 97.2% | [9] 107% | [10] 113% | [11] 106% | [12] 97.3% | [13] 101% | [14] 107% | [15] 104% | [16] 93.5% | [17] 94.7% | [18] 99.3%

Brc1cnc2ccccc2c1
inactive: [1] 103% | [2] 105% | [3] 106% | [4] 100% | [5] 109% | [6] 95.1% | [7] 104% | [8] 109% | [9] 100% | [10] 102% | [11] 107% | [12] 94.6% | [13] 113% | [14] 121% | [15] 97.2% | [16] 101% | [17] 103% | [19] 103% | [18] 97.7%

O=c1[nH]c(O)c(/C=C2/C=Nc3ccccc32)[nH]1
inactive: [1] 101% | [2] 92.1% | [3] 107% | [4] 99.4% | [5] 99.3% | [6] 84.5% | [7] 91.3% | [8] 107% | [9] 101% | [10] 99.3% | [11] 86.1% | [12] 125% | [13] 89.6% | [14] 103% | [15] 82.1% | [16] 125% | [17] 91.5% | [19] 101% | [18] 99.4%

O=C(OCC(O)C1OC(c2ccccc2)OC(COC(=O)c2ccccc2)C1O)c1ccccc1 (stereo not given)
inactive: [1] 111% | [2] 99.6% | [3] 109% | [4] 99% | [5] 104% | [6] 89.8% | [7] 94.8% | [8] 111% | [9] 99.9% | [10] 118% | [11] 101% | [12] 105% | [13] 107% | [14] 96.3% | [15] 110% | [16] 77.3% | [17] 103% | [18] 110%

O=[N+]([O-])c1ccccc1S(=O)c1ccccc1[N+](=O)[O-]
inactive: [1] 95.9% | [2] 111% | [3] 95.5% | [4] 108% | [5] 105% | [6] 76.2% | [7] 101% | [8] 111% | [9] 106% | [10] 106% | [11] 47.9% | [12] 90.4% | [13] 74% | [14] 111% | [15] 88.1% | [16] 79% | [17] 113% | [18] 95.9%

COc1ccc(C(O)c2ccccc2)cc1 (stereo not given)
inactive: [1] 97.6% | [2] 94% | [3] 93.7% | [4] 90.6% | [5] 98.7% | [6] 93.4% | [20] 94.8% | [8] 100% | [9] 106% | [10] 108% | [11] 88.5% | [12] 101% | [13] 95.5% | [14] 111% | [15] 93.8% | [16] 102% | [17] 102% | [18] 103%

Nc1ccc(N=Nc2ccc(S(=O)(=O)O)cc2)c2ccccc12
inactive: [1] 86.2% | [2] 87% | [3] 91.8% | [4] 63.7% | [5] 94.8% | [6] 76.9% | [20] 95.7% | [8] 106% | [9] 90.7% | [10] 106% | [11] 94.6% | [12] 83.4% | [13] 87.8% | [14] 101% | [15] 106% | [16] 99.5% | [17] 103% | [18] 99.1%

O=[N+]([O-])c1ccc(CO)cc1
inactive: [1] 104% | [2] 98.4% | [3] 98.9% | [4] 90.8% | [5] 98.7% | [6] 110% | [20] 104% | [8] 94.4% | [9] 109% | [10] 115% | [11] 93.7% | [12] 99.3% | [13] 95.2% | [14] 97.9% | [15] 107% | [16] 94.4% | [17] 97.9% | [18] 103%

O=S(=O)(O)c1ccc(O)c2ccccc12
inactive: [1] 93.4% | [2] 102% | [3] 110% | [4] 107% | [5] 115% | [6] 98.8% | [7] 118% | [8] 101% | [9] 121% | [10] 115% | [11] 104% | [12] 127% | [13] 90.8% | [14] 108% | [15] 98.5% | [16] 119% | [17] 91.8% | [19] 112% | [18] 79.4%
